# Reference: PubChem BioAssay AID1508600 (Functional Genomics Laboratory (NCATS/FGL), 2020)
# About 3,700 (7%) of roughly 53,000 sequences were called active.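 Rule for the calls: active = gene knockdowns whose robust z-score for IL-1 alpha signal is at least 2 or at most -2, so actives lie on both sides; inactive = the rest.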 Only a selection was taken, and actives are over-represented in it overall.
# Test: Components of the Cytosolic LPS Sensing Pathway: Gene Identification via Genome-wide siRNA Screen;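 note: robust z of the log signal after scaling to non-targeting control siRNA wells of the plate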
# Details: RAW264.7 macrophages, IL-1a HTRF, actives lie on both sides, screened at 100 nM (by protocol), cells primed 5 h with Pam3CSK4 first
# How it was run: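 Mouse macrophage line RAW264.7 is transfected with siRNA (100 nM final), grown 48h, primed with TLR ligand Pam3CSK4 5 h and given intracellular LipidA 24 h. IL-1a in supernatant is read by HTRF and viability by luminescence.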
row,Sequence,z-score
1,CCGUGAAAAAAUUAAACAGTT against Slk,0.338 (inactive)
2,GGACAUGACCAAAAGGCUGTT against Zfp706,3.84 (active)
3,GGACCGGUGUCUAAUCAGCTT against Capn10,1.75 (inactive)
4,GGAGAAGUAAUGACAAAUUTT against Foxp4,-1.47 (inactive)
5,GCUCCAAUAGCGUAUAUUATT against Pigt,-0.75 (inactive)
6,GGCAAUAAUAAAUAGCACCTT against Homer1,0.8 (inactive)
7,GGGUUUCAAUGGCACAAUUTT against Kif3b,2.12 (active)
8,GGCACUGAUAAGAAGUACCTT against Dnah1,0.772 (inactive)
9,GGAGAUGAGGUGAAGUGGATT against Acsm4,-0.213 (inactive)
10,CGCACACAGUCGUAUGUACTT against Ryr1,-1.21 (inactive)
11,GGACCUGGUAUCUCUAUAUTT against Rasgrp4,-0.807 (inactive)
12,GGGUUCAACACAGCCAAUGTT against Fam151a,0.987 (inactive)
13,GGAACAGUCUGAAAUACACTT against Usp18,-0.907 (inactive)
14,CCUACUCGUGUCGUGAUAATT against Rxrb,-0.841 (inactive)
15,CCCAUGCUUAUUACCGAGATT against Rab37,0.0517 (inactive)
16,GGGACAAUACAUUGAUAGCTT against Vmn1r206,-0.625 (inactive)
17,GGACUGUGAGGCCUAUGAATT against Cd72,-0.1 (inactive)
18,GGGAUUACCAAAAAGGCAUTT against Senp7,0.128 (inactive)
19,CCGCUUCUCUAGUGAAUAATT against Uros,-1.56 (inactive)
20,GGAGCUAGAUAGGAAAAAATT against Vill,-1.44 (inactive)
21,GGCUGUGGAAUGACACCAATT against Sars2,-1.01 (inactive)
22,GGACCUGUUUGAUUUGGUGTT against Nf2,0.8 (inactive)
23,GGACUUGAAACUUCUGGAUTT against Nudt16,0.453 (inactive)

row,Sequence,z-score
1,GGAGAUAACAGAUCUGUUUTT against Fam114a2,-0.843 (inactive)
2,CCAUAUCCCUGUGGAAAAGTT against Manf,-0.322 (inactive)
3,GCUGUUAAAACUCUCGUUATT against Pdk3,2.02 (active)
4,GGACCUAGAGGACUAUAAATT against P3h2,0.894 (inactive)
5,GGACUACUUCCCAAGAAUUTT against Gle1,0.365 (inactive)
6,GGAUGUCCUGAAAGAAAAATT against H2-M9,0.633 (inactive)
7,GUUGUGUUCUGAUUGUUUUTT against Olfr1020,2.03 (active)
8,CCCUAUUAGUGGAAGCAUGTT against Zfp738,-1.94 (inactive)
9,GGGAAUUUCGGCUGUUUUATT against Cts8,1.85 (inactive)
10,GGAGAGCUGCAUGAUUUCATT against Efcab2,3.67 (active)
11,GGGUAUCUGAUUUAUAAGCTT against Mageh1,-0.371 (inactive)
12,GGCAUGAAUAUGCAUUUAGTT against Arrdc3,-3.65 (active)
13,GGAGACAUAUGAAGAGAUATT against Lsm3,-0.702 (inactive)
14,GCCAAGUGAUUGAAAAAACTT against Lnpk,-0.423 (inactive)
15,GGUAAGAGGAUGGACACAATT against Chst1,1.08 (inactive)
16,GGUACUGAUUACUCUGUAUTT against Mrps17,-0.388 (inactive)
17,GCUCAGACAAGAAUUGCUATT against Specc1,-0.612 (inactive)
18,GGUGGAGAAGCAGAUGCUUTT against Nek2,2.25 (active)
19,GGCCCUGAACUGGUUUUGUTT against Osbpl10,-0.119 (inactive)
20,CUUCUUGGUGGGUCUGACUTT against Taar7e,-2.63 (active)
21,GCCAUAUAAGAUUCUUGUGTT against Pi4kb,-0.63 (inactive)
22,CGAAGUGGUUUUAUGUACUTT against Cdkn2b,-2.39 (active)
23,GGCGAAAGUGCUUUUCCUGTT against Gbp8,1.03 (inactive)

row,Sequence,z-score
1,CCCAUACAAAGCACUUACATT against Otub1,0.589 (inactive)
2,GGAUAGCAUGCUUCCUGAGTT against Rhbdf2,-2.19 (active)
3,GCCAAGGGUUUGAAAGCCATT against Tpm1,-0.949 (inactive)
4,GCUGUAUCCAGCUUUUCGGTT against Tcf3,-0.43 (inactive)
5,GGUACCCAGCGAUCAUGCATT against Olfr1370,-0.109 (inactive)
6,GGUACAUUUUAUACUGGAGTT against Zfp277,0.163 (inactive)
7,CCCUUGCCUCAAAGAUCUUTT against Tex48,0.633 (inactive)
8,GUGUCCAGUCCUAAAACGATT against Trib3,1.66 (inactive)
9,GGCUAAAAUAAGCAAUCUGTT against Optc,-1.35 (inactive)
10,CGCUGCCUAAACAAGAUUATT against Cacna1f,3.28 (active)
11,GGAGCUUGCCAUAUUCCUCTT against Leprotl1,0.915 (inactive)
12,GGAUUCAGCAGCUUCAGAATT against Rex1bd,0.221 (inactive)
13,GGACUUCUACCCAGCGAUATT against P3h4,-0.536 (inactive)
14,CGAGAAAGUAUUGACCGAGTT against Anxa5,-0.524 (inactive)
15,AGGGCACAAAAGGUGACAATT against Rph3al,-0.887 (inactive)
16,GGACAAUGAAGGAAUUGAUTT against Mdm4,-0.579 (inactive)
17,GCGAAUCUCCUCCUAGUGATT against Arhgap28,-0.0218 (inactive)
18,GGAGCGUACCAUGAUCGAUTT against Parvb,-2.17 (active)
19,GCGAGAUUCUUGCUUACUCTT against Slc66a2,-0.472 (inactive)
20,GGUCCAGCAUUUGAAAUUATT against Moap1,0.291 (inactive)
21,GGAUUCCUGUUAAAAGUCUTT against Azin1,-0.152 (inactive)
22,CCCAGGUAGAGACAUUGCUTT against 6330444E15Rik,-1.89 (inactive)
23,GGCCCGUCACAUGAAGAAGTT against Ip6k3,0.238 (inactive)
